Assay [1] concerns HEK293. In words: Cytotoxic Profiling of Annotated Libraries Using Quantitative High-Throughput Screening (AID 1296008). Also: nearly all actives have a fitted effect of over 60% in size. The settings on record: Five cell lines viability, CellTiter-Glo ATP luminescence, 48-72 h; max response: stronger effect = lower value. In outline:
(§1)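 Cytotoxicity was measured as CellTiter-Glo ATP luminescence, read after 10 min at room temperature. Compound treatment of the cells lasted 48 or 72 hr at 37 degrees Celsius in a qHTS format.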

For assay [2], the system named is HaCat. Described as above. The settings on record: Five cell lines viability, CellTiter-Glo ATP luminescence, 48-72 h; max response: stronger effect = lower value. The method in brief: as §1
For orientation: In ATP-based viability assays light output follows the ATP content of the culture.

Assay [3] deals with HACAT. The assay can be described thus: qHTS assay to identify novel small-molecules to repurpose for Merkel cell carcinoma treatment (AID 1296009). Also: nearly all actives have a fitted effect of over 60% in size. The settings on record: MCC and control cell lines, CellTiter-Glo viability, 72 h; at 44.8 µM (top of the series) unless noted. In outline:
(§2)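 Cell viability measured by CellTiter-Glo following 72 hr compound treatment at 37 degree celsius, with NPC and MIPE libraries tested in 8- and 11-point concentration series.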

Assay [4] has as its system MCC-13. The description is as above. As to conditions: MCC and control cell lines, CellTiter-Glo viability, 72 h; series mostly up to 46 µM. In outline: as §2
Assay [5] relates to MCC-26. Described as above. The settings on record: MCC and control cell lines, CellTiter-Glo viability, 72 h; series mostly up to 46 µM. The method in brief:
as §2

The test system of assay [6] is C33A. In words: Primary qHTS to identify gynecologic anti-cancer compounds using libraries of approved drugs and bioactive compounds (AID 1345084). Also: nearly all actives have a fitted effect of over 55% in size. The settings on record: Gynecologic cancer cell panel viability, ATPlite luminescence, 48 h; series mostly up to 57.5 µM. The method in brief: (§3)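 Cells, 1,000 per well, plated 16 h, then exposed 48 h at 37 C to compounds. Viability by ATPlite luminescence after 15 min at room temperature.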

Assay [7] concerns CAOV3. The assay is described as above. As to conditions: Gynecologic cancer cell panel viability, ATPlite luminescence, 48 h; series mostly up to 57.5 µM. The method in brief: as §3
Assay [8] relates to CASKI. Described as above. As to conditions: Gynecologic cancer cell panel viability, ATPlite luminescence, 48 h; series mostly up to 57.5 µM. The method in brief: as §3
Assay [9] deals with Es-2. The assay is described as above. As to conditions: Gynecologic cancer cell panel viability, ATPlite luminescence, 48 h; series mostly up to 57.5 µM. In outline:
as §3

For assay [10], the system named is HeLa. Described as above. As to conditions: Gynecologic cancer cell panel viability, ATPlite luminescence, 48 h; series mostly up to 57.5 µM. The method in brief: as §3
Assay [11] concerns KB-3-1. The assay can be described thus: Cytotoxic Profiling of Annotated Libraries Using Quantitative High-Throughput Screening (AID 1296008). Also: nearly all actives have a fitted effect of over 60% in size. The settings on record: Five cell lines viability, CellTiter-Glo ATP luminescence, 48-72 h; max response: stronger effect = lower value. The method in brief: as §1
The test system of assay [12] is NIH3T3. The description is as above. As to conditions: Five cell lines viability, CellTiter-Glo ATP luminescence, 48-72 h; max response: stronger effect = lower value. The method in brief:
as §1

Assay [13] deals with MKL-1. In words: qHTS assay to identify novel small-molecules to repurpose for Merkel cell carcinoma treatment (AID 1296009). Also: nearly all actives have a fitted effect of over 60% in size. The settings on record: MCC and control cell lines, CellTiter-Glo viability, 72 h; series mostly up to 46 µM. The method in brief:
as §2
(qHTS replaces the single test concentration by a dilution series.)

In assay [14] the test system is MKL-2. Described as above. As to conditions: MCC and control cell lines, CellTiter-Glo viability, 72 h; series mostly up to 46 µM. In outline: as §2
Assay [15] deals with UISO. The assay is described as above. The settings on record: MCC and control cell lines, CellTiter-Glo viability, 72 h; series mostly up to 46 µM. In outline:
as §2

Assay [16] relates to WaGa. The assay is described as above. As to conditions: MCC and control cell lines, CellTiter-Glo viability, 72 h; series mostly up to 46 µM. The method in brief:
as §2

Assay [17] deals with CRL-7250. In words: Cytotoxic Profiling of Annotated Libraries Using Quantitative High-Throughput Screening (AID 1296008). Also: nearly all actives have a fitted effect of over 60% in size. The settings on record: Five cell lines viability, CellTiter-Glo ATP luminescence, 48-72 h; max response: stronger effect = lower value. In outline:
as §1

The subject of assay [18] is NIH3T3. In words: qHTS assay to identify novel small-molecules to repurpose for Merkel cell carcinoma treatment (AID 1296009). Also: nearly all actives have a fitted effect of over 60% in size. The settings on record: MCC and control cell lines, CellTiter-Glo viability, 72 h; series mostly up to 44.8 µM. In outline:
as §2

Molecules are shown by their SMILES. Where “and” joins values, the source holds several entries; their conditions need not be identical. Equal values may be shown once. Inconclusive results are not listed. Unmarked numbers belong to inactive results. Calls of active or inactive are those of the source. Calls follow the shape of the dose curve; as a rule, active = well fitted curve in the direction sought with a large enough effect; inconclusive = small, poorly fitted or top-dose-only effect, or another doubt; inactive = no such curve, though single readings can be large; an effect the other way counts as inactive or inconclusive.
% is scaled to controls: 0 for no effect and ±100 for the full control effect; potency is read from the fitted curve at half-maximal effect.

For the compound `O=C(Nc1ccc(OC(F)(F)F)cc1)c1sccc1NCc1ccnc2ccccc12`, the Potency in [1] is 8.33 µM (active) and 20.6 µM (active). Besides, the outcome in assay [2] and in [3] was inactive. For the same compound, the Potency result in assay [4], in [5], in [6], in assay [7], in assay [8] and in [9] was “inactive” each time. Also, the Potency result in assay [10] was “inactive”.
Take `CN1CCN(c2cccc(Nc3nc4c(-c5ccc(S(C)(=O)=O)cc5)cccn4n3)c2)CC1`: the Potency in assay [1] was 9.2 µM (active); in [2], 14.8 µM (active) and 5.17 µM (active). The compound was classed as inactive in [11]. For the same compound, the max response in assay [12] is -10.8% and -33.2%. Moreover, the Potency result in assay [4], in [5], in assay [13], in [14], in assay [15] and in assay [16] was “inactive” each time. Moreover, the Potency entry in assay [6], in assay [7], in assay [8], in assay [9] and in assay [10] was “inactive” throughout.
Regarding `CN1N=C(N)c2cn([C@@H]3O[C@H](COP(=O)(O)O)[C@@H](O)[C@@H]3O)c3ncnc1c23`, the Potency in assay [17] is 1.32 µM (active); in assay [11], 3.72 µM (active); in assay [12], 0.418 µM (active); in assay [13], 5.9 µM (active); in assay [14], 5.9 µM (active); in assay [15] it was 0.469 µM (active). Also, the Potency in assay [16] was 0.0372 µM (active). For the same compound, in assay [5], the Potency result is “inactive”.
Turning to `COc1cc2nc(-c3cc(F)ccc3O)nc(N[C@@H]3CNC[C@@H]3C(C)(C)O)c2cc1OC`, the Potency in assay [1] was 14.8 µM (active); in assay [2], 26.4 µM (active); in assay [11], 16.6 µM (active); in assay [4] it was 20.9 µM (active); in assay [14], 9.35 µM (active).
Turning to `NS(=O)(=O)c1ccc(Nc2nc(OCC3CCCCC3)c3[nH]cnc3n2)cc1`, the Potency is 18.4 µM (active) in [1], 14.8 µM (active) in assay [11] and 2.35 µM (active) in assay [15]. Moreover, the max response in [2] was -17.9%. Besides, the Potency entry in assay [4], in assay [5], in assay [14], in [6], in [8] and in [9] was “inactive” in each case. Besides, the Potency entry in assay [10] is “inactive”.
On to `NC1(C(=O)N[C@@H](CCO)c2ccc(Cl)cc2)CCN(c2ncnc3[nH]ccc23)CC1`, for which the Potency in [1] is 469 nM (active) and 517 nM (active); in [6] it was 2.51 µM (active). In addition, the max response in assay [2] is -16.7%; in [11], -18% and -7.12%; in assay [12], -1.34%. In addition, in assay [12], the result was inactive. Further, the Potency entry in assay [4], in [5], in [13], in [18], in assay [9] and in [10] was “inactive” each time.
On to `Cc1ccc(NC(=O)Nc2cc(C(F)(F)F)ccc2F)cc1Nc1ccc2c(c1)NC(=O)C2=Cc1ccc[nH]1`, for which the Potency in assay [1] is 11.8 µM (active); in assay [11], 9.35 µM (active); in assay [12], 16.6 µM (active); in [15], 18.7 µM (active). Also, the Potency result in assay [14] was “inactive”.
With `CNC(=O)c1cc(Oc2ccc(NC(=O)Nc3ccc(Cl)c(C(F)(F)F)c3)c(F)c2)ccn1`, the Potency in [1] was 7.43 µM (active); in assay [14] it was 16.6 µM (active); in assay [15] it was 5.9 µM (active); in assay [16], 18.7 µM (active). Moreover, the compound was called inactive in [2] and in assay [3]. Further, the max response in assay [11] was 1.15%; in assay [12], -27%. The Potency entry in assay [8], in [9] and in assay [10] was “inactive” each time.
On to `O=C(Nc1cccc2c(=O)cc(-c3nn[nH]n3)oc12)c1ccc(OCCCCc2ccccc2)cc1`, for which the Potency in [1] is 18.7 µM (active). The compound was classed as inactive in assay [2] and in assay [3]. Besides, the results for the max response in assay [11] and in assay [12] were -16.8% and -4.19%, respectively. The Potency entry in [4], in assay [5], in assay [13], in [16], in assay [6] and in assay [7] was “inactive” in each case. For the same compound, the Potency result in assay [8] and in [10] was “inactive” each time.
Consider `CN(C)N=Nc1nc[nH]c1C(N)=O`, for which the Potency in assay [1] is 3.72 µM (active); in assay [2], 18.7 µM (active); in assay [11] it was 4.69 µM (active). The max response in assay [12] is -2.97%. Moreover, the Potency entry in [4], in [5], in [13] and in assay [15] was “inactive” in each case.
Turning to `C[C@@H](O[C@H]1OCCN(Cc2n[nH]c(=O)[nH]2)[C@@H]1c1ccc(F)cc1)c1cc(C(F)(F)F)cc(C(F)(F)F)c1`, the results for the Potency in assay [1] and in assay [11] were 20.9 µM (active) and 26.4 µM (active), respectively. For the same compound, the results for the max response in assay [2] and in assay [12] were -38.5% and -21.1%, respectively. For the same compound, the Potency result in assay [4], in assay [5], in assay [13], in assay [14] and in assay [16] was “inactive” in each case.

Source of the values: PubChem BioAssay (NCATS).
